The results in this text go back to PubChem BioAssay (NCATS).

The list shows a part of the results. Results filed as inconclusive are left out. The source made the active and inactive calls. Calls follow the shape of the full dose curve.
Potency is read from the fitted curve at half-maximal effect.

The assay deals with Chikungunya virus nsP2 protease. In words: Confirmatory qHTS for inhibitors of NSP2Pro chikungunya virus (CHIKV) (AID 1964105). Also: nearly all actives have a fitted effect of over 75% in size. The settings on record: CHIKV nsP2 protease enzymatic activity; series mostly up to 25.5 µM. The text has this:
PI: Natalia J. Martinez Ph.D.
National Center for Advancing Translational Sciences (NCATS),
National Institute of Health (NIH), Rockville, Maryland
Chikungunya virus (CHIKV) is a mosquito-borne RNA virus that has emerged as one of the most important global arboviral threats in the last decade. Although the first CHIKV vaccine has recently been FDA approved for use in healthy adults at increased risk, to date, there are no available antiviral drugs for CHIKV infection. CHIKV nsP2 protease plays a crucial role in the processing of the viral polypeptide precursor to release enzymes required for viral replication, thus making it a promising drug target for antiviral discovery. Here, we established a high-throughput pipeline to identify small molecule inhibitors of nsP2 proteolytic activity. The pipeline is composed of a suite of 1,536-well in vitro assays to support quantitative high-throughput (qHTS) screening campaigns. Specifically, we developed a fluorescence resonance energy transfer (FRET)-based assay using a fluorogenic peptide substrate encompassing an endogenous cleavage site and purified recombinant protease domain (nsP2pro). Using this assay, we interrogated ~37,000 small molecules, including those in drug repurposing libraries as well as chemically diverse and medicinal chemistry-friendly compounds. Hits were selected for follow-up validation against full-length nsP2 and an additional peptide. FRET-based 1,536-well assays for papain, hepatitis C virus NS3-4A, and human furin proteases were implemented to characterize compound selectivity. […] Novel compounds were identified to be potential nsP2 inhibitors and molecular docking analyses were performed to explain the binding mode of selected hits. In vitro antiviral activity was evaluated for a subset of compounds using a high-throughput CHIKV infection assay. To our knowledge, the pipeline presented here is unprecedented for CHIKV antiviral discovery research.
PROTOCOL TABLE (as described by Inglese J, Shamu CE and Guy RK. 2007)
SEQUENCE No. (e.g., 1, 2, 3, etc.); […] (e.g., Cells, Incubation, Reagent, etc.); VALUE; DESCRIPTION.
1; Control / Compound; 20 nL; Echo 655 acoustic dispenser, Greiner 1536-well solid bottom black plate.
2; Enzyme; 4 uL; BioRAPTR FRD liquid dispenser (Beckman Coulter).
3; Incubation; 15 min; room temperature.
4; Reagent; 4 uL; 2.5 uM Peptide 2 substrate.
5; Incubation; 1 hr; room temperature.
6; Detection; Fluorescence; WiewLux microplate reader (PerkinElmer), 525 nm excitation, 598/25 nm emission.
NOTES (numbers refer to sequence numbers above).
1.Briefly, 20 nL DMSO, positive control ZnAc (20nM final concentration), and test compounds were transferred into a 1,536-well solid bottom black plate (789176-F, Greiner One) via Echo 655 acoustic dispenser (Beckman Coulter). For primary screens, compounds were tested at 7 concentrations, 1:3 dilution points ranging from 25 uM to 34 nM. Follow-up confirmatory screens were carried out at 11 concentrations, 1:3 dilution points from 25 uM to 0.42 nM.
2.Four uL nsP2pro enzyme mix (150 nM final concentration) in 10 mM Tris-HCl pH 8.0 with 0.01% Tween 20 assay buffer was dispensed into the plate using a BioRAPTR FRD liquid dispenser (Beckman Coulter).
3.The plate was incubated at room temperature (protected from light) for 15 min
4.Four microliter of peptide 2 substrate (2.5 uM final concentration) in assay buffer was added to the plate.
5.After 1 hour, plates were immediately read on a ViewLux high-throughput CCD imager (Exposure = 10 sec, Gain = High, Speed = Slow, Binning = 2X). The above assay was also incorporated in the NCATS HTS facility41, which allowed for robotic liquid and compound dispensing, microplate handling, and fluorescence reading.
Inglese J, Shamu CE and Guy RK, Reporting data from high throughput screening of small molecule libraries, Nature Chemical Biology, 2007, 3(8): 438-441. doi.org/10.1038/nchembio0807-438.
For orientation: qHTS replaces the single test concentration by a dilution series.
In the case of `COC([CH2][Hg])CNC(=O)c1ccccc1OCC(=O)O` (stereo not drawn), the Potency is 2.25 µM (active).
The same measure for `CCOc1ccc(NC(=O)c2c(NC(=O)Cc3ccccc3)sc3c2CCCCC3)cc1`: 7.98 µM (active); for `CCc1ccccc1NC(=O)c1cnn(-c2ccc(F)cc2)c1C1CCNCC1`: “inactive”.
In the case of `CCC(C)C(=O)OC1C(C)C2(O)C(C=C(CO)CC3(O)C(=O)C(C)=CC32)C2C(C)(C)C12OC(=O)C(C)C` (stereo not drawn), the Potency entry is “inactive”.
The same measure for `C[C@@H]1C[C@@H](O)[C@@]23CO[C@]2(CO)C[C@@H](O)CC3[C@@]12CC(c1ccoc1)OC2=O` (stereo partly drawn): “inactive”; for `Oc1ccc(OC2CCCCO2)cc1` (stereo not drawn): “inactive”.
The same measure for `C=CC(=O)c1ccc2ccccc2c1`: 6.34 µM (active); for `Cn1nnnc1Sc1ncnc2n[nH]c(-c3cccc(S(C)(=O)=O)c3)c12`: 3.18 µM (active).
Then `N#CSc1cc(SC#N)c(N)nc1N`, with 0.318 µM (active); and `CCOc1ccc(N(Cc2ccccc2)C(=O)c2nc(S(C)(=O)=O)ncc2Cl)cc1`, with 3.18 µM (active).
With `CCOc1ccc(NC(=O)c2c(NC(=O)Cc3ccccc3)sc3c2CCC(C)C3)cc1` (stereo not drawn), the Potency was 7.11 µM (active).
With `O=C(O)c1cccc(-n2[nH]c(-c3ccccc3)cc2=O)c1`, the Potency result was “inactive”.
For `C=Cc1c(C)c2cc3nc(cc4[nH]c(cc5nc(cc1[nH]2)C(C)=C5CCC(=O)O)c(CCC(=O)OC)c4C)[C@@]1(C)C3=CC=C(C(=O)OC)[C@H]1C(=O)OC`, the Potency entry was “inactive”.
